Results from PubChem BioAssay AID1159580 (chemical genetic matrix, 2015).
In all, about 5,500 compounds went through this assay and about 2,000 (36%) were called active. Inconclusive results (about 18%) are left out. Rule as the data show it: active = normalized growth mostly below about 0.91 (no sharp cut-off); inconclusive = no clear call, values can overlap the other calls; inactive = mostly above about 0.92. This is one part of the list.

Assay: chemical genetic growth profiling, strain panel (AID 1159580);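 also: tested at 20 µM; growth read once vehicle control cultures reached saturation at 30 °C; 1 = growth at the plate median or of vehicle wells; lower values mean less growth of the strain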
Conditions: S. cerevisiae deletion strains, growth OD

Measured: normalized growth

COc1cc(OC)c2c(=O)c(-c3ccc4c(c3)OCO4)coc2c1
inactive: locus YAL021C, strain ccr4, hits give low values 1.01 | locus YAL026C, strain drs2, hits give low values 0.982 | locus YAL030W, strain snc1, hits give low values 0.977 | locus YBL061C, strain skt5, hits give low values 0.979 | locus YBR009C, strain hhf1, hits give low values 0.984 | locus YBR023C, strain chs3, hits give low values 0.989 | locus YBR171W, strain sec66, hits give low values 0.969 | locus YBR231C, strain swc5, hits give low values 1 | locus YBR279W, strain paf1, hits give low values 0.992 | locus YCL011C, strain gbp2, hits give low values 0.981 | locus YCL016C, strain dcc1, hits give low values 0.986 | locus YCL061C, strain MRC1, hits give low values 0.996 | locus YCL069W, strain vba3, hits give low values 0.983 | locus YCR088W, strain abp1, hits give low values 0.979 | locus YDL005C, strain med2, hits give low values 0.997 | locus YDL040C, strain nat1, hits give low values 0.981 | locus YDR001C, strain nth1, hits give low values 0.98 | locus YDR069C, strain doa4, hits give low values 0.998 | locus YDR137W, strain rgp1, hits give low values 1.01 | locus YDR159W, strain sac3, hits give low values 1.01 | locus YDR195W, strain ref2 0.988 | locus YDR297W, strain sur2, hits give low values 0.989 | locus YDR334W, strain swr1, hits give low values 0.991 | locus YDR335W, strain msn5, hits give low values 1 | locus YDR392W, strain spt3, hits give low values 0.802 | locus YEL003W, strain gim4, hits give low values 0.992 | locus YEL037C, strain rad23, hits give low values 0.993 | locus YEL061C, strain CIN8 (second series), hits give low values 0.986 | locus YER015W, strain faa2, hits give low values 1 | locus YER016W, strain bim1, hits give low values 0.987 | locus YER111C, strain swi4, hits give low values 1.01 | locus YER155C, strain BEM2 (second series), hits give low values 0.942 | locus YFR010W, strain ubp6, hits give low values 1 | locus YGL167C, strain pmr1, hits give low values 0.984 | locus YGL173C, strain kem1, hits give low values 0.985 | locus YGL227W, strain vid30, hits give low values 0.978 | locus YGL240W, strain doc1, hits give low values 1.02 | locus YGL253W, strain hxk2, hits give low values 0.977 | locus YHR013C, strain ard1, hits give low values 0.971 | locus YHR027C, strain rpn1, hits give low values 1 | locus YHR030C, strain SLT2, hits give low values 1.05 | locus YHR079C, strain IRE1, hits give low values 1.05 | locus YHR142W, strain chs7, hits give low values 0.931 | locus YJL092W, strain hpr5, hits give low values 0.978 | locus YJL095W, strain BCK1 (second series), hits give low values 0.984 | locus YJL095W, strain BCK1, hits give low values 1.03 | locus YJL115W, strain asf1, hits give low values 0.992 | locus YJL129C, strain trk1, hits give low values 0.918 | locus YJL154C, strain vps35, hits give low values 0.991 | locus YJL164C, strain tpk1, hits give low values 0.98 | locus YJL166W, strain qcr8, hits give low values 0.99 | locus YJL187C, strain SWE1, hits give low values 0.996 | locus YJR066W, strain TOR1, hits give low values 0.99 | locus YKL160W, strain elf1, hits give low values 0.991 | locus YKR026C, strain gcn3, hits give low values 0.98 | locus YKR091W, strain srl3, hits give low values 0.986 | locus YLL001W, strain dnm1, hits give low values 0.977 | locus YLL026W, hits give low values 0.985 | locus YLL041C, strain sdh2, hits give low values 0.99 | locus YLR027C, strain aat2, hits give low values 0.979 | locus YLR113W, strain HOG1, hits give low values 1.08 | locus YLR221C, strain rsa3, hits give low values 0.961 | locus YLR258W, strain gsy2, hits give low values 0.976 | locus YLR262C, strain YPT6 (second series), hits give low values 1.04 | locus YLR320W, strain mms22, hits give low values 0.964 | locus YLR342W, strain FKS1, hits give low values 0.983 | locus YLR357W, strain rsc2, hits give low values 0.987 | locus YLR370C, strain arc18, hits give low values 0.99 | locus YLR384C, strain iki3, hits give low values 0.99 | locus YML120C, strain ndi1, hits give low values 0.967 | locus YMR058W, strain fet3, hits give low values 0.983 | locus YMR125W, strain sto1, hits give low values 0.989 | locus YMR129W, hits give low values 0.981 | locus YMR205C, strain PFK2, hits give low values 0.962 | locus YMR231W, strain pep5, hits give low values 0.987 | locus YNL071W, strain lat1, hits give low values 0.954 | locus YNL183C, strain NPR1, hits give low values 0.984 | locus YNL209W, strain ssb2, hits give low values 0.985 | locus YNL248C, strain rpa49, hits give low values 1.02 | locus YNL322C, strain KRE1 (second series), hits give low values 0.983 | locus YNR049C, strain mso1, hits give low values 0.995 | locus YOR001W, strain rrp6, hits give low values 0.994 | locus YOR070C, strain gyp1, hits give low values 0.999 | locus YOR080W, strain dia2, hits give low values 1 | locus YOR083W, strain WHI5, hits give low values 0.98 | locus YOR106W, strain vam3, hits give low values 0.986 | locus YOR231W, strain MKK1, hits give low values 1.07 | locus YOR265W, strain rbl2, hits give low values 0.99 | locus YOR270C, strain vph1, hits give low values 0.922 | locus YOR290C, strain snf2, hits give low values 0.957 | locus YPL051W, strain arl3, hits give low values 1.01 | locus YPL078C, strain atp4, hits give low values 0.983 | locus YPL106C, strain sse1, hits give low values 0.987 | locus YPL240C, strain hsp82, hits give low values 0.984 | locus YPL256C, strain CLN2, hits give low values 1.05
